Where “and” joins values, the source holds several entries; their conditions need not be identical. Equal entries are not always repeated. Records with an inconclusive call do not appear. A structure can be active in one record and inactive in another. Calls of active or inactive are those of the source. The calls were made as follows, unless noted: active = hit-call score of the fitted dose curve at least 0.9, where 1 is the maximum; inconclusive = response in the unintended direction; inactive = score below 0.9.
How the values were obtained:
[1] = molecular target: human Peroxisome Proliferator-activated Receptor alpha (PPARa), PPARA (gene 5465) (UniProt Q07869); test: ATG_PPARa_TRANS: Attagene TRANS-FACTORIAL HepG2 Assay for human Peroxisome Proliferator-activated Receptor alpha (PPARa) (AID 2283001)
Chain of human Peroxisome Proliferator-activated Receptor alpha (PPARa), PPARA (gene 5465) (Q07869 whole entry, looked up, the tested form may be a part): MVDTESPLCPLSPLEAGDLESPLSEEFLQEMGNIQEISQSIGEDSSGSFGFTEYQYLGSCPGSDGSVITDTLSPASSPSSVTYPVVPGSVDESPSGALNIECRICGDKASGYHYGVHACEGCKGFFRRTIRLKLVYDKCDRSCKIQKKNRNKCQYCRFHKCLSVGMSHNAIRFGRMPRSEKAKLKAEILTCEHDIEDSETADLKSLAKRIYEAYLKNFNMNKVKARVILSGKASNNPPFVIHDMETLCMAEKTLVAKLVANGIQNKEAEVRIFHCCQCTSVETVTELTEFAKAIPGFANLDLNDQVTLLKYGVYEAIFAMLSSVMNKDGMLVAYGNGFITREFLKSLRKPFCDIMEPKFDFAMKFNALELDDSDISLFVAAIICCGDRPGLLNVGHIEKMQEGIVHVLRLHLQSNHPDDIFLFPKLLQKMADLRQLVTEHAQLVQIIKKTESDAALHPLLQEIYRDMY
Summary of the method: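 Exposure: 24 h, transiently transfected HepG2 cells. Endpoint: GAL4-UAS reporter mRNA, RT-PCR with capillary electrophoresis fluorescence. Baseline: DMSO; increases fitted.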

[2] = read-out: Intercellular Adhesion Molecule 1 (ICAM1), ICAM1 (gene 3383); test: BSK_3C_ICAM1: BioMAP Diversity Plus: 3C Assay for Intercellular Adhesion Molecule 1 (ICAM1) Biomarker Activity (AID 2283003; active = hit-call score of the fitted dose curve at least 0.9, where 1 is the maximum; inactive = score below 0.9); details: primary human endothelial cells (HUVEC); actives raise or lower the signal
Summary of the method: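 ELISA read-out of ICAM-1; HUVEC (primary human), 3C system, 24 h post-dosing; bidirectional fit vs DMSO baseline.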

[3] = molecular target: human Retinoic Acid Receptor beta (RARb), RARB (gene 5915) (UniProt P10826); test: ATG_RARb_TRANS: Attagene TRANS-FACTORIAL HepG2 Assay for human Retinoic Acid Receptor beta (AID 2283004)
Chain of human Retinoic Acid Receptor beta (RARb), RARB (gene 5915) (P10826 whole entry, looked up, the tested form may be a part): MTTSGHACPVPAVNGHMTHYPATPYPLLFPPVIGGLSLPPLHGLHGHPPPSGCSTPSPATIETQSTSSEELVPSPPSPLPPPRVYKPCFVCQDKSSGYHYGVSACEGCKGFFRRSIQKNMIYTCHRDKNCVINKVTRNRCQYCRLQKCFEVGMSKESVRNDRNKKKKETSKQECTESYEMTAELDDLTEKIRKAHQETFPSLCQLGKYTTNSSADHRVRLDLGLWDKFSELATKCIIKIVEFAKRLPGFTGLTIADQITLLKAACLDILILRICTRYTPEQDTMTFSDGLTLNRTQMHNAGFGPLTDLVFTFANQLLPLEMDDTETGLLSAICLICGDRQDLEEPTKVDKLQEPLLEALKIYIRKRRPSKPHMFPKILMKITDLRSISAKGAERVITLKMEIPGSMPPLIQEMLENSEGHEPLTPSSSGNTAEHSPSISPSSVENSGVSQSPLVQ
Summary of the method: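 Readout is reporter mRNA induction: RNA reverse-transcribed, PCR-amplified, FAM-labelled, HpaI-cut and resolved by capillary electrophoresis. Transiently transfected HepG2 cells carrying exogenous NR–Gal4 chimeras were dosed for 24 h; activity fitted upward relative to DMSO.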

[4] = BSK_3C_Proliferation: Cell Proliferation Assessment in the BioMAP Diversity Plus: 3C Assay (AID 2283006; active = hit-call score of the fitted dose curve at least 0.9, where 1 is the maximum; inactive = score below 0.9;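 as to AC50: potency may reflect either rise or fall in cell number versus DMSO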); details: primary human endothelial cells (HUVEC)
Summary of the method: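 HUVEC, sub-confluent; 48 h chemical exposure; 10% TCA fix, 0.1% SRB stain, A560 total protein. Gain or loss of signal fitted both directions vs DMSO control.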

[5] = molecular target: Peroxisome proliferator-activated receptor gamma (Homo sapiens) (UniProt P37231); test: ATG_PPARg_TRANS: Attagene TRANS-FACTORIAL HepG2 Assay for human Peroxisome Proliferator-activated Receptor-gamma (PPARg) (AID 2283007)
Chain of Peroxisome proliferator-activated receptor gamma (Homo sapiens) (P37231 whole entry, looked up, the tested form may be a part): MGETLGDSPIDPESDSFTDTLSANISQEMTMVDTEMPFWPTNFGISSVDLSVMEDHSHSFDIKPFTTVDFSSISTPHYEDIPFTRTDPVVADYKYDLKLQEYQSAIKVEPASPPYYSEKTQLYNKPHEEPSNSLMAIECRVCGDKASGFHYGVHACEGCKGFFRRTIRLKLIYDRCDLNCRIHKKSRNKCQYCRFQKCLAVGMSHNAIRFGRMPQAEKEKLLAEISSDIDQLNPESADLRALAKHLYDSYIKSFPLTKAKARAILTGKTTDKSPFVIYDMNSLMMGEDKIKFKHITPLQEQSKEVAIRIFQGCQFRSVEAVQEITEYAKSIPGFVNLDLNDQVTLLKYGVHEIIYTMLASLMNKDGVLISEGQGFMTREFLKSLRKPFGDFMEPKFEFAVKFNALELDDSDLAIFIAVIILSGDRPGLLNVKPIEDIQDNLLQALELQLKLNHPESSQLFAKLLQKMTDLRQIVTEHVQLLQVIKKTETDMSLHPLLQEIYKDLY
Summary of the method: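 After 24 h of chemical exposure, transfected HepG2 cells carrying PPARγ-Gal4 chimera reporter constructs are lysed for RNA. Reporter transcripts are measured by RT-PCR and capillary electrophoresis with fluorescent labelling, and gain of signal is fitted versus DMSO.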

[6] = molecular target: Nuclear receptor subfamily 1 group I member 2 (Homo sapiens) (UniProt O75469); test: ATG_PXR_TRANS: Attagene TRANS-FACTORIAL HepG2 Assay for human Pregnane X Receptor (PXR) (AID 2283008)
Chain of Nuclear receptor subfamily 1 group I member 2 (Homo sapiens) (O75469 whole entry, looked up, the tested form may be a part): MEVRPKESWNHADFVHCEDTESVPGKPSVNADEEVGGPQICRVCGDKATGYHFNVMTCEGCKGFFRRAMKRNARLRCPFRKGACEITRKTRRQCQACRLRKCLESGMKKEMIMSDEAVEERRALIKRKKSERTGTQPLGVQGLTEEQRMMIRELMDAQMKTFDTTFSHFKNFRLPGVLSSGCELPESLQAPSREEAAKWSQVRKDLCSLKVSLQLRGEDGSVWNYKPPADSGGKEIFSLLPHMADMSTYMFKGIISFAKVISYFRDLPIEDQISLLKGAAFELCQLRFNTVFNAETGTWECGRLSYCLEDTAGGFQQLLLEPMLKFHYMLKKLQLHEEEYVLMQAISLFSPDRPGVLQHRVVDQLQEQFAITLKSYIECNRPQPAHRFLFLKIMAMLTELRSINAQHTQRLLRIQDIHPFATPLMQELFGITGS
Summary of the method: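 HepG2 transfected (FuGene 6) with GAL4-UAS reporter units + PXR-Gal4 chimera; dosed 24 h. Total RNA → oligo(dT) RT → PCR → 6-FAM primer extension → HpaI cut → CE. Gain-of-signal vs DMSO.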

[7] = molecular target: Retinoic acid receptor RXR-alpha (Homo sapiens) (UniProt P19793); test: ATG_RXRa_TRANS: Attagene TRANS-FACTORIAL HepG2 Assay for human Retinoid X Receptor alpha (RXRa) (AID 2283012)
Summary of the method: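 Read-out: fluorescent reporter-transcript fragments quantified by capillary electrophoresis after RT-PCR. Transiently transfected HepG2 cells carrying GAL4-UAS reporters and NR-GAL4 chimeras were exposed to chemical for 24 h; activity scored as increase over DMSO.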

[8] = molecular target: human Retinoid X Receptor beta (RXRb), RXRB (gene 6257) (UniProt P28702); test: ATG_RXRb_TRANS: Attagene TRANS-FACTORIAL HepG2 Assay for human Retinoid X Receptor beta (RXRb) (AID 2283013)
Chain of human Retinoid X Receptor beta (RXRb), RXRB (gene 6257) (P28702 whole entry, looked up, the tested form may be a part): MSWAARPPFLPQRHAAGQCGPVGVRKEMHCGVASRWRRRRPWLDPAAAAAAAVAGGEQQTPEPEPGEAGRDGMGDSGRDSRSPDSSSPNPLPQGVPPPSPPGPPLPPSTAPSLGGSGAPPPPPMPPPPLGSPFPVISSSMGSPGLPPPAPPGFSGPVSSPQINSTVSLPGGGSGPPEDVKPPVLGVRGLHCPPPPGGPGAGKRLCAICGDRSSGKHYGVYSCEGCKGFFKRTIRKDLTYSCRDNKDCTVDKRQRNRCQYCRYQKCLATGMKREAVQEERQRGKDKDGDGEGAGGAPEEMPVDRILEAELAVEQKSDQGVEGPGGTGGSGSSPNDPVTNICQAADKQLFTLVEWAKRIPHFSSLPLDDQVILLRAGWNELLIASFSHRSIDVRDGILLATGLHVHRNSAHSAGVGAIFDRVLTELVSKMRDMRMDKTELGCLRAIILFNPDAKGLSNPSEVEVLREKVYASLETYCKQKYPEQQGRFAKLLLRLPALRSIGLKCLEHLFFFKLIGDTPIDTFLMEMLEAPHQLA
Summary of the method: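 Read-out: reporter mRNA induction via RT-PCR plus capillary electrophoresis fluorescence, analysed as signal increase relative to DMSO. Cells were human HepG2, transiently transfected with GAL4-UAS reporter constructs and chimeric receptor-Gal4 fusions, dosed for 24 h.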

[9] = molecular target: human Thyroid Receptor alpha (THRa1), THRA (gene 7067) (UniProt P10827); test: ATG_THRa1_TRANS: Attagene TRANS-FACTORIAL HepG2 Assay for human Thyroid Receptor alpha (THRa1) (AID 2283014)
Chain of human Thyroid Receptor alpha (THRa1), THRA (gene 7067) (P10827 whole entry, looked up, the tested form may be a part): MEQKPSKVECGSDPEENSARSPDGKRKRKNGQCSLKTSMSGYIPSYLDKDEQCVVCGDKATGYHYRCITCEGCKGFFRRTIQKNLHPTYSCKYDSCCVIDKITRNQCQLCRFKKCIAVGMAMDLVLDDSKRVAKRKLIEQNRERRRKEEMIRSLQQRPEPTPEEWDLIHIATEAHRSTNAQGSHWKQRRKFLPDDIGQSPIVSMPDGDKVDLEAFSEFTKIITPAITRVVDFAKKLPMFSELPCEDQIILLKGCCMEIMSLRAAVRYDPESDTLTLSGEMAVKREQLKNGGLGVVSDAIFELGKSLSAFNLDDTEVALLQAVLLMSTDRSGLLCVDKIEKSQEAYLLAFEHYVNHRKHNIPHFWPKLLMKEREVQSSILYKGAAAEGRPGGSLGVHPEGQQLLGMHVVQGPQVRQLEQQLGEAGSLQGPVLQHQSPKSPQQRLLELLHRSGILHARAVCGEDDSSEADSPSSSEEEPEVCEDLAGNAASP
Summary of the method: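 Transient HepG2 transfection, NR-Gal4 chimera driving GAL4-UAS reporters; 24 h compound exposure; total RNA, oligo(dT) RT, PCR, fluorescent primer extension, capillary electrophoresis. Upward direction vs DMSO control.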

[10] = read-out: E-selectin (Homo sapiens) (UniProt P16581); test: BSK_3C_Eselectin: BioMAP Diversity Plus: 3C Assay for Eselectin Biomarker Activity (AID 2283015; active = hit-call score of the fitted dose curve at least 0.9, where 1 is the maximum; inactive = score below 0.9;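 also: cell surface E-selectin protein quantified by ELISA 24 h after dosing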); details: primary human endothelial cells (HUVEC); actives raise or lower the signal
Summary of the method: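 HUVEC, 3C stimulation; compound exposure 24 h; E-selectin by ELISA; gain- or loss-of-signal fitted bidirectionally vs DMSO baseline.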

[11] = read-out: Interleukin-1 alpha (IL1a), IL1A (gene 3552); test: BSK_BE3C_IL1a: BioMAP Diversity Plus: BE3C Assay for Interleukin-1 alpha (IL1a) Biomarker Activity (AID 2283016; active = hit-call score of the fitted dose curve at least 0.9, where 1 is the maximum; inactive = score below 0.9); details: primary human bronchial epithelial cells; actives raise or lower the signal
Summary of the method: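 ELISA read-out of IL-1a from human lung bronchial epithelial primary cells, 24 h post-dose. Gain or loss of signal fitted relative to DMSO negative control.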

[12] = read-out: Monocyte Chemoattractant Protein-1 (MCP1), CCL2 (gene 6347); test: BSK_3C_MCP1: BioMAP Diversity Plus: 3C Assay for Monocyte Chemoattractant Protein-1 (MCP1) Biomarker Activity (AID 2283017; active = hit-call score of the fitted dose curve at least 0.9, where 1 is the maximum; inactive = score below 0.9); details: primary human endothelial cells (HUVEC); actives raise or lower the signal
Summary of the method: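 HUVEC, 3C system; 24 h chemical exposure; MCP-1 by ELISA; bidirectional curve fit vs DMSO baseline.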

[13] = read-out: Monocyte Chemoattractant Protein-1 (MCP1), CCL2 (gene 6347); test: BSK_4H_MCP1: BioMAP Diversity Plus: 4H Assay for Monocyte Chemoattractant Protein-1 (MCP1) Biomarker Activity (AID 2283018; active = hit-call score of the fitted dose curve at least 0.9, where 1 is the maximum; inactive = score below 0.9); details: primary human endothelial cells (HUVEC); actives raise or lower the signal
Summary of the method: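 HUVEC primary cells, 24 h post-dose, MCP-1 by ELISA. Gain or loss of signal fitted bidirectionally vs DMSO baseline. Cytotoxicity: SRB stain (0.1% after 10% TCA fixation), read 560 nm, parallel cultures.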

[14] = read-out: Human Leukocyte Antigen - DR isotype (HLADR), HLA-DRA (gene 3122); test: BSK_3C_HLADR: BioMAP Diversity Plus: 3C Assay for Human Leukocyte Antigen - DR isotype (HLADR) Biomarker Activity (AID 2283019; active = hit-call score of the fitted dose curve at least 0.9, where 1 is the maximum; inactive = score below 0.9); details: primary human endothelial cells (HUVEC); actives raise or lower the signal
Summary of the method: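 HUVEC, 3C stimulation, 24 h post-dose; HLA-DR by ELISA; bidirectional curve fit vs DMSO baseline; gain or loss of signal scored.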

[15] = read-out: Interleukin-8 (IL8), CXCL8 (gene 3576); test: BSK_3C_IL8: BioMAP Diversity Plus: 3C Assay for Interleukin-8 (IL8) Biomarker Activity (AID 2283020; active = hit-call score of the fitted dose curve at least 0.9, where 1 is the maximum; inactive = score below 0.9); details: primary human endothelial cells (HUVEC); actives raise or lower the signal
Summary of the method: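 HUVEC, 3C stimulation; 24 h compound exposure; IL-8 read by ELISA; gain or loss of signal fitted relative to DMSO control.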

[16] = molecular target: Retinoic acid receptor alpha (Homo sapiens) (UniProt P10276); test: ATG_RARa_TRANS: Attagene TRANS-FACTORIAL HepG2 Assay for human Retinoic Acid Receptor alpha (RARa) (AID 2283005)
Chain of Retinoic acid receptor alpha (Homo sapiens) (P10276 whole entry, looked up, the tested form may be a part): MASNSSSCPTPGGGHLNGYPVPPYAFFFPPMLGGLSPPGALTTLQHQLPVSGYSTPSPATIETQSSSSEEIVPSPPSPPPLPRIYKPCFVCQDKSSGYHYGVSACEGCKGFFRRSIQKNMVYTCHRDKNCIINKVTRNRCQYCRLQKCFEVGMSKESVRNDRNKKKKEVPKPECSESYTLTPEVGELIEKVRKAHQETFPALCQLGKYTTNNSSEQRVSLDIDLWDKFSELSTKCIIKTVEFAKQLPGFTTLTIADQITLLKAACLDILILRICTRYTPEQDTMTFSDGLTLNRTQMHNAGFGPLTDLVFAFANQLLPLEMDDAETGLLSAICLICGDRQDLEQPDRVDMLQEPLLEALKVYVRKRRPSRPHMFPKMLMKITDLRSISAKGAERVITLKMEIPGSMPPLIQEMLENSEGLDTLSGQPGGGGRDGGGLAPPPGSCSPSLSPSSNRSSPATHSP
Summary of the method: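 HepG2 cells transiently transfected with multiple reporter units expressing chimeric RARα-GAL4 fusion, with GAL4-UAS-driven reporters. After 24 h compound exposure, reporter mRNA induction quantified by RT-PCR and capillary electrophoresis with fluorescent labeling; gain-of-signal fitted relative to DMSO control.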

[17] = molecular target: human RAR-related Orphan Receptor gamma (RORg), RORC (gene 6097) (UniProt P51449); test: ATG_RORg_TRANS: Attagene TRANS-FACTORIAL HepG2 Assay for human RAR-related Orphan Receptor gamma (RORg) (AID 2283011)
Chain of human RAR-related Orphan Receptor gamma (RORg), RORC (gene 6097) (P51449 whole entry, looked up, the tested form may be a part): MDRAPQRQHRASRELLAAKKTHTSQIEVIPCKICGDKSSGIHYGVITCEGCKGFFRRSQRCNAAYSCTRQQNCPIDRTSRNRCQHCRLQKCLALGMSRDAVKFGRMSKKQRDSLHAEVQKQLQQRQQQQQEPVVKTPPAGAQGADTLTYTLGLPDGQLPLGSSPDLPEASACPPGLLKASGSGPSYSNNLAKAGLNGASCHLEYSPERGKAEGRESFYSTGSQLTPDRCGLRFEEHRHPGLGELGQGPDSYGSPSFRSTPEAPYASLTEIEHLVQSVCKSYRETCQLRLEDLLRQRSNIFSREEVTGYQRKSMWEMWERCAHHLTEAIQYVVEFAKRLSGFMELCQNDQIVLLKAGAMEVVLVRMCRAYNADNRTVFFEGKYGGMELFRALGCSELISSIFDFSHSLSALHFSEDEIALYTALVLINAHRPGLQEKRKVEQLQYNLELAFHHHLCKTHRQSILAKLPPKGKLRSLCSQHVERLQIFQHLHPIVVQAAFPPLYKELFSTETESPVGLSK
Summary of the method: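 Transient MRTU transfection of HepG2 (TRANS format, exogenous NR-Gal4 chimera). 24 h dosing. Total RNA → oligo(dT) RT → PCR → 6-FAM labelling → HpaI cut → CE. Gain vs DMSO.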

[18] = molecular target: human Peroxisome Proliferator-activated Receptor delta (PPARd), PPARD (gene 5467) (UniProt Q03181); test: ATG_PPARd_TRANS: Attagene TRANS-FACTORIAL HepG2 Assay for human Peroxisome Proliferator-activated Receptor delta (PPARd) (AID 2283002)
Summary of the method: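 Multiplexed trans-activation format: HepG2 liver cells expressing exogenous NR-Gal4 chimeras and GAL4-UAS reporters were exposed for 24 h. Reporter mRNA was detected by RT-PCR with capillary electrophoresis fluorescence; activity fitted as gain of signal relative to DMSO.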

[19] = molecular target: human Retinoic Acid Receptor gamma (RARg), RARG (gene 5916) (UniProt P13631); test: ATG_RARg_TRANS: Attagene TRANS-FACTORIAL HepG2 Assay for human Retinoic Acid Receptor gamma (RARg) (AID 2283009)
Summary of the method: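 Readout: reporter transcript levels via RT-PCR, 6-FAM primer-extension labelling, HpaI digestion and capillary electrophoresis. Cells: HepG2 carrying transfected RARg-GAL4 chimera plus UAS reporter set. Dosing 24 h; DMSO negative control.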

[20] = molecular target: human RAR-related Orphan Receptor beta (RORb), RORB (gene 6096) (UniProt Q92753); test: ATG_RORb_TRANS: Attagene TRANS-FACTORIAL HepG2 Assay for human RAR-related Orphan Receptor beta (RORb) (AID 2283010)
Chain of human RAR-related Orphan Receptor beta (RORb), RORB (gene 6096) (Q92753 whole entry, looked up, the tested form may be a part): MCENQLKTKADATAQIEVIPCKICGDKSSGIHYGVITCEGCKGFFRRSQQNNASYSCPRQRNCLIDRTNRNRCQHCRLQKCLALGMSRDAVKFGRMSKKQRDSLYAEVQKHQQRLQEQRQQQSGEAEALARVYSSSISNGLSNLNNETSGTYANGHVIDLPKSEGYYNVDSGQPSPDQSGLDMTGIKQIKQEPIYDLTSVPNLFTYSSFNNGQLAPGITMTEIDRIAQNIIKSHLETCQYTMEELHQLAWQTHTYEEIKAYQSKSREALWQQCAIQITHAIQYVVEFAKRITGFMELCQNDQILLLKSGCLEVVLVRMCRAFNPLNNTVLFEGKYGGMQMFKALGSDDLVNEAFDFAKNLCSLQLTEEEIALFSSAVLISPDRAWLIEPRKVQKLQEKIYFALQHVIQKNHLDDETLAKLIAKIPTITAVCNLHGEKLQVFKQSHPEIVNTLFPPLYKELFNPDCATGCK
Summary of the method: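 HepG2, transient MRTU transfection (GAL4-UAS reporters, exogenous NR-Gal4 chimeras); 24 h compound exposure; total RNA → RT-PCR → 6-FAM primer extension → HpaI digest → CE fluorescence. Positive direction vs DMSO baseline.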

Measured: AC50

Chain of E-selectin (Homo sapiens) (P16581 whole entry, looked up): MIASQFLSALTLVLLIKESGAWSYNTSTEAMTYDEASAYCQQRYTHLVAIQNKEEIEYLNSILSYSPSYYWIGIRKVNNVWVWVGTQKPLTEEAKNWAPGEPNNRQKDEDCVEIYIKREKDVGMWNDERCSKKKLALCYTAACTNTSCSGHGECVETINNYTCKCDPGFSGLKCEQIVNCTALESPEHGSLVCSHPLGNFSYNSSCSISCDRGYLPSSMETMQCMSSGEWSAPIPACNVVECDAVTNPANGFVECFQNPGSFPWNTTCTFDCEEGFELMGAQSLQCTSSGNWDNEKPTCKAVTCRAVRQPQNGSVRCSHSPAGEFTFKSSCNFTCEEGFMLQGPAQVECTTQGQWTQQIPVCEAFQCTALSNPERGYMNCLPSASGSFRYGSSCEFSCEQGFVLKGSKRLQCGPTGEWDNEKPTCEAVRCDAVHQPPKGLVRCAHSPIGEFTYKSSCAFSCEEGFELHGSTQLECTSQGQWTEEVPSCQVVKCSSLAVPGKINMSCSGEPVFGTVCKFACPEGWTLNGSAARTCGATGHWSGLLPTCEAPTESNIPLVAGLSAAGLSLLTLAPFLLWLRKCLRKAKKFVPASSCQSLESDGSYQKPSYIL

OC1CCC(C2CCCCC2)CC1 (configuration not stated)
inactive: [1] | [2] | [3] | [4] | [5] | [6] | [7] | [8] | [9] | [10] | [11] | [12] | [13] | [14] | [15]
active: [6] 23.9 µM

CN(C)C=O
active: [7] 4.99 µM | [8] 740 nM
not listed: [6] | [9] | [18] | [19] | [20]
inactive: all other assays above

CCCOC(=O)c1ccc(O)cc1
active: [5] 45.6 µM | [6] 100 µM
inactive: [1] | [18] | [2] | [3] | [16] | [4] | [6] | [19] | [8] | [9] | [10] | [11] | [12] | [13] | [14] | [15]

O=c1c(-c2ccc(O)cc2)coc2cc(O)ccc12
active: [4] 20 µM | [5] 27.3 µM and 20.3 µM and 65.3 µM | [13] 13.8 µM | [14] 27.1 µM
not listed: [3] | [16] | [18] | [19]
inactive: all other assays above

CC(O)CO (configuration not stated)
not listed: [6] | [8] | [9] | [18] | [20]
inactive: all other assays above

C=C(C)C(=O)OCCC(F)(F)C(F)(F)C(F)(F)C(F)(F)C(F)(F)C(F)(F)F
active: [4] 12.8 µM
inactive: [1] | [2] | [4] | [5] | [6] | [17] | [7] | [8] | [9] | [10] | [11] | [12] | [13] | [14] | [15]

Reference: PubChem BioAssay (EPA / NIEHS)
